Measured values as given in PubChem BioAssay (NCI).
This is part of a sample that, as a whole, favours compounds with a hit. Of some 83,000 tested, about 20% had one in any assay.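 Each cell line was grown in a 96-well plate and treated with one concentration of compound for 48 hours. Values below 10 were considered active.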 A number with no mark means an inactive call. Active and inactive are the calls of the source.

Key:
Experiment in all cases: NCI-60 one-dose screen, 48 h (100 = growth as untreated, 0 = no growth, -100 = all killed)
Conditions in all cases: 10 µM unless noted
T-47D breast = system: T-47D breast
BT-549 breast = system: BT-549 breast
MDA-MB-435 melanoma = system: MDA-MB-435 melanoma
SW-620 colon = system: SW-620 colon
MCF7 breast = system: MCF7 breast
HCT-116 colon = system: HCT-116 colon
HCC-2998 colon = system: HCC-2998 colon
KM12 colon = system: KM12 colon

SMILES | growth (T-47D breast) | growth (BT-549 breast) | growth (MDA-MB-435 melanoma) | growth (SW-620 colon) | growth (MCF7 breast) | growth (HCT-116 colon) | growth (HCC-2998 colon) | growth (KM12 colon)
CC/C(=C(/c1ccc(Cl)cc1)c1ccc(OCCN2CCCC2)cc1)c1ccc(OC)cc1 | 43.7% | 85.8% | 73.5% | 60.2% | 18.5% | 65.9% | 71.1% | 56%
CN(C)CCCC1(c2ccc(F)cc2)OCc2cc(-c3cccc4[nH]ccc34)ccc21 (configuration not stated) | -39.2% (active) | 73.8% | -42.1% (active) | -24.6% (active) | -24.1% (active) | -64% (active) | -30.6% (active) | 10.3%
CCN(C(=O)N1CCN(c2cc3c(cc2F)c(=O)c(C(=O)O)cn3C2CC2)CC1)c1nc(-c2ccc(Cl)cc2)cs1 | 22.3% | -8.09% (active) | 17.9% | 18.3% | 9.42% (active) | 9.89% (active) | 25% | 13.1%
Cn1ccnc1C(=O)C(=O)Nc1ccc(CC(=O)Nc2ccccc2)cc1 | 112% | 103% | 101% | 102% | 92.1% | 114% | 106% | 105%
CC1=C(Nc2ccc(N3CCN(C)CC3)cc2)C(=O)c2cncnc2C1=O | -44.2% (active) | 101% | -83.7% (active) | 75.8% | 61.9% | 6.39% (active) | 126% | 91.2%
C#COc1cccc(Nc2ncnc3ncc(NC(=O)CCl)cc23)c1 | 30.5% [6.25 µM] | 28.6% [6.25 µM] | 17.1% [6.25 µM] | -55.1% [6.25 µM] (active) | -0.408% [6.25 µM] (active) | -32.6% [6.25 µM] (active) | 51.5% [6.25 µM] | 15.7% [6.25 µM]
CC(C)=CCC[C@](C)(O)[C@H]1CC[C@]2(C)[C@@H]1CC[C@@H]1[C@@]3(C)Cc4nccnc4C(C)(C)[C@@H]3CC[C@]12C | 51.5% | 74.8% | 64.6% | 71.1% | -59.3% (active) | 46.9% | 79.4% | 75%
CN1C(=O)/C(=C/c2ccc(C(=O)Nc3ncc(Cc4ccc(Cl)cc4)s3)cc2)SC1=S | 37.8% | 46.7% | -32% (active) | 28.9% | 55.5% | 24.2% | 59.3% | 21.1%
CC(C)N1CCN(Cc2ccc3c(NNC(=O)c4ccccc4)nc4cc(F)ccc4n23)CC1 | 20.3% | 45.6% | 30.5% | 24.9% | 9.7% (active) | 24.5% | 25% | 23.1%
N#Cc1cccc(F)c1 | 101% | 111% | 105% | 109% | 112% | 106% | 118% | 110%
O=C(NCCCN1CCOCC1)c1cccc(N2C(=O)/C(=C/c3ccc(F)cc3)SC2=S)c1 | 91.7% | 96.8% | 95.3% | 95.9% | 92.9% | 96.7% | 97.1% | 99.6%
O=CC1(C2(C=O)c3ccccc3-c3ccccc32)c2ccccc2-c2ccccc21 | -51% (active) | -74.3% (active) | -57.9% (active) | -29.2% (active) | -52.4% (active) | -60.6% (active) | -41.5% (active) | -44.5% (active)
O=C(O)CCCN1C(=O)/C(=C/C(Cl)=C/c2ccccc2)SC1=S | 45.3% | 7.71% (active) | -14.9% (active) | 7.33% (active) | 14.2% | -54.2% (active) | 5.79% (active) | 13.6%
O=C1C(Cl)=C(Oc2ccccc2)C(=O)c2ccccc21 | -0.942% (active) | 70.8% | 108% | 47.6% | 73% | 29.3% | 66.5% | 27.1%
O=C1/C(=C/c2ccc(Cl)cc2)COc2ccc(O)cc21 | 83.5% | 80.5% | 64.7% | 2.28% (active) | 5.46% (active) | 4.5% (active) | 83.8% | 20.3%
O=C(Nc1ccc(-c2nc(N3CCOCC3)c3cccn3n2)cc1)Nc1cccnc1 | -24.8% (active) | -10.2% (active) | 3.87% (active) | 8.71% (active) | 4.54% (active) | 4.12% (active) | 12.9% | 9.01% (active)
CSc1nnc(-c2cnn3c2NC(c2ccccc2)C3)n1-c1ccc(C(F)(F)F)cc1 (configuration not stated) | 54.2% | 85.7% | -25.7% (active) | 50.9% | 26.9% | 46% | 85.9% | 49.3%
CCOC(=O)c1cn2ncnc(Oc3ccc(NC(=O)NC4CCCCC4)c(Cl)c3)c2c1C | 85% | 90.4% | 85.6% | 81.6% | 51.7% | 81.4% | 94.6% | 96.9%
CCN1CCN(Cc2cn(CC(=O)Nc3ccc4c(ccn4Cc4ccccc4)c3)nn2)CC1 | 91.1% | 96.1% | 97.7% | 99.3% | 99.5% | 99.2% | 110% | 101%
COc1ccc2nc3ccc(OC)cc3c(SCCCN)c2c1 | 76.5% | 95.5% | 87.3% | 18.3% | 28.7% | -49.8% (active) | 105% | 83.2%
CCc1ccc(Oc2cn[nH]c2-c2ccc(OCCc3ccc(F)cc3)cc2O)cc1 | 34.5% | 107% | 91.6% | 94.1% | 85.3% | 71.9% | 98.5% | 84.8%
CCN(CC)CCSc1nc(-c2ccccc2)c(C#N)c(=O)[nH]1 | 93.8% | 94.9% | 103% | 94.4% | 104% | 105% | -6.88% (active) | 118%
O=C(O)CNC1=C(Cl)C(=O)c2ccccc2C1=O | 78.1% | 87.5% | 102% | 102% | 81.8% | 100% | 114% | 104%
COc1ccc2c(O)c(/C=C3\N=Nc4ncccc43)oc2c1C[C@H]1CCNC[C@H]1F | 41.5% | -54.6% (active) | 7.14% (active) | -15.5% (active) | 2.59% (active) | -6.67% (active) | 0.205% (active) | -17.4% (active)
N#Cc1c(N)nnn1Cc1cc(=O)oc2c1ccc1ccccc12 | 92.3% | 99.9% | 105% | 97.7% | 92.6% | 106% | 105% | 103%
CN1CCN(c2ccc(NC(=O)c3nc4ccc5[nH]ncc5c4c4c3CCCC4)cc2C(F)(F)F)CC1 | 66.5% | 90.6% | 29.7% | 5% (active) | 24.6% | 2.82% (active) | 21.1% | 37.9%
CCN(CC)C(=S)SC(SC(=S)N(CC)CC)C(=O)c1nnn(-c2ccc([N+](=O)[O-])cc2)c1C | 76.4% | 109% | 101% | 95.5% | 59.3% | 95.7% | 104% | 98%
CCNc1cc(-c2cccc(OC(F)(F)F)c2)nc2ccc(N3CCCC3)cc12 | -24.6% (active) | 75.2% | 2.21% (active) | 4.43% (active) | 3.29% (active) | -15.9% (active) | 6.29% (active) | 4.19% (active)
Cc1ccc(-c2nc3nc(-c4ccccc4)nc(N4CCNCC4)c3o2)cc1 | -68.4% (active) | -71.9% (active) | -87.4% (active) | -69.4% (active) | -66.2% (active) | -77.1% (active) | -86.8% (active) | -87.9% (active)
